Measurements taken from PubChem BioAssay (NCATS).
Results filed as inconclusive are left out. Activity calls are given as the source filed them. Unless noted, calls follow the shape of the full dose curve.

Columns and labels:
[1] = Primary qHTS for inhibitors of SARS-S pseudo-typed particle cell entry (AID 1479145); conditions: outcome: dose series up to 57.1 µM unless noted; also: nearly all actives have a fitted effect of over 45% in size
[2] = Primary qHTS for Huh7 cytotoxicity: counterscreen for inhibitors of MERS-S pseudotyped particle cell entry (AID 1479147); conditions: outcome: dose series up to 57.1 µM unless noted
[3] = Primary qHTS for inhibitors of MERS-S pseudo-typed particle cell entry (AID 1479149); conditions: outcome: dose series up to 57.1 µM unless noted; also: nearly all actives have a fitted effect of over 60% in size
[4] = Primary qHTS for Vero E6 cytotoxicity: counterscreen for inhibitors of SARS-S pseudo-typed particle cell entry (AID 1479150); conditions: outcome: dose series up to 57.1 µM unless noted
[5] = Confirmatory qHTS to identify inhibitors of SARS-CoV-2 cell entry (AID 1645844); also: potency is read from the fitted curve at half-maximal effect; nearly all actives have a fitted effect of over 45% in size
How it was run: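 Luminescence entry read-out after 48 h: spike-pseudotyped MLV particles (Wuhan-Hu-1, 19-aa C-terminal truncation) added to compound-pretreated (1 h) HEK293-ACE2 cells; Data were normalised to bald PP and spike PP wells.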

[6] = Cytotoxicity counterscreen for inhibitors of SARS-CoV-2 cell entry (AID 1645845); conditions: outcome: dose series up to 57.1 µM unless noted; also: nearly all actives have a fitted effect of over 50% in size
How it was run: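 ATP-content luminescence (ATPLite 1step, 15 min RT) read after 48 h compound exposure of Expi293F cells stably expressing human ACE2; normalized to cells-only wells and media-only wells.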

[7] = VSVG counterscreen qHTS to identify inhibitors of SARS-CoV-2 cell entry (AID 1645847); also: potency is read from the fitted curve at half-maximal effect; nearly all actives have a fitted effect of over 65% in size
How it was run: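 Entry of VSV-G pseudotyped particles into human ACE2-expressing HEK293 cells was measured by luciferase luminescence 48 h after infection, with compound added 1 h beforehand.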

[8] = molecular target: Glutathione peroxidase 1 (Homo sapiens) (UniProt P07203); test: Primary qHTS Assay for Inhibitors of Recombinant Selenoprotein Glutathione Peroxidase 1 (GPX1) (AID 1845191; active = well fitted inhibition curve with a large enough effect; also: nearly all actives have a fitted effect of over 65% in size)
How it was run: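 NADPH consumption tracked by fluorescence at 340/450 nm between t=0 and t=15 min, room temperature. Final mix: 10 nM GPX1, 100 nM glutathione reductase, 1 mM GSH, 0.5 mM NADPH, 0.5 mM cumene hydroperoxide, 0.01% BSA; 30 min compound–enzyme preincubation.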

Measured: Potency

Sequence of Glutathione peroxidase 1 (Homo sapiens) (P07203 whole entry, looked up): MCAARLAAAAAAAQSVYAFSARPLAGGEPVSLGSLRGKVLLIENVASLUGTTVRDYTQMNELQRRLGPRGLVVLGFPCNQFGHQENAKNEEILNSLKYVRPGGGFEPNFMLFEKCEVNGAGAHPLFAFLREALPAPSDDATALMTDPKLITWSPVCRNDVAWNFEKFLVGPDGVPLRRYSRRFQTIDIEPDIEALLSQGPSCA

CC[C@H]1OC(=O)C[C@@H](OC(C)=O)[C@H](C)[C@@H](O[C@@H]2O[C@H](C)[C@@H](O[C@H]3C[C@@](C)(O)[C@@H](OC(=O)CC(C)C)[C@H](C)O3)[C@H](N(C)C)[C@H]2O)[C@@H](CC=O)C[C@@H](C)C(=O)/C=C/C(C)=C/[C@@H]1CO[C@@H]1O[C@H](C)[C@@H](O)[C@@H](OC)[C@H]1OC
inactive: [1] | [2] | [3] | [4]

CCCCCCCCCCCCCCCC(=O)OC1CCCn2c1nc(C)c(CCN1CCC(c3noc4cc(F)ccc34)CC1)c2=O (stereo unspecified)
inactive: [1] | [2] | [3] | [4]

CO[C@@H]1[C@H](C)OC(O[C@H]2CC(Oc3cc4cc5c(c(O)c4c(O)c3C)C(=O)[C@@H](OC3C[C@@H](OC4C[C@H](OC6C[C@](C)(O)[C@@H](OC(C)=O)[C@H](C)O6)[C@@H](O)[C@H](C)O4)[C@H](O)[C@@H](C)O3)[C@H]([C@@H](OC)C(=O)[C@@H](O)[C@H](C)O)C5)O[C@@H](C)[C@H]2OC(C)=O)C[C@@H]1O (stereo partly specified)
active: [5] 21.5 nM | [7] 48.2 nM
inactive: all other assays above

C=CC[N@@+]12CC[C@]34c5ccccc5N5/C=C6\C7N(/C=C(\C53)[C@@H](C[C@@H]41)/C(=C/CO)C2)c1ccccc1[C@@]71CC[N@@+]2(CC=C)C/C(=C\CO)[C@@H]6C[C@@H]12 (stereo partly specified)
inactive: [1] | [2] | [3] | [4] | [6]

CCCCCCCCCCCCCCCC(=O)OC[C@@H](O)[C@H]1OC[C@H](O)[C@H]1O
inactive: [1] | [2] | [3] | [4] | [6]

CCCCc1cc2c(=O)c(C(=O)OC)c[nH]c2cc1OCc1ccccc1
inactive: [1] | [2] | [3] | [4] | [6]

CC1(C)[C@@H]2CC[C@@]1(C)[C@H](OC(=O)CSC#N)C2
inactive: [1] | [2] | [3] | [4] | [6]

CCOC(=O)COc1ccc2c(C)c(CCN(CC)CC)c(=O)oc2c1
inactive: [1] | [2] | [3] | [4] | [6]

CC(C)CCC[C@@H](C)[C@H]1CC[C@H]2[C@@H]3CC[C@H]4C[C@@H](O)CC[C@]4(C)[C@@H]3CC[C@]12C
inactive: [1] | [2] | [3] | [4] | [6]

CC(C)(CO)C(O)C(=O)NCCCC(=O)O (stereo unspecified)
inactive: [1] | [2] | [3] | [4] | [6]

CC[C@@H](C)C[C@@H](C)CCCCCCCCC(=O)NC1C[C@@H](O)[C@@H](NCCN)NC(=O)[C@@H]2[C@@H](O)CCN2C(=O)[C@H]([C@H](O)CCN)NC(=O)[C@H]([C@H](O)[C@@H](O)c2ccc(O)cc2)NC(=O)[C@@H]2C[C@@H](O)CN2C(=O)[C@H]([C@@H](C)O)NC1=O (stereo partly specified)
inactive: [1] | [2] | [3] | [4] | [6]

CS(=O)(=O)OCC(O)C(O)COS(C)(=O)=O (stereo unspecified)
inactive: [1] | [2] | [3] | [4] | [6]

O=c1[nH]cnc2c([C@@H]3N[C@H](CO)[C@@H](O)[C@H]3O)c[nH]c12
inactive: [1] | [2] | [3] | [4] | [6]

CC1(C)S[C@@H]2[C@H](NC(=O)[C@H](NC(=O)N3CCNC3=O)c3ccccc3)C(=O)N2C1C(=O)O (stereo partly specified)
inactive: [1] | [2] | [3] | [4] | [6]

CC(=O)c1cc2cccc(OCC(O)CNC(C)C)c2o1 (stereo unspecified)
inactive: [1] | [2] | [3] | [4] | [6]

CCCCC(CC)COC(=O)CC(C(=O)OCC(CC)CCCC)S(=O)(=O)O (stereo unspecified)
inactive: [1] | [2] | [3] | [4] | [6]

O=C(OCCN(CCO)CCO)c1ccccc1O
inactive: [1] | [2] | [3] | [4] | [6]

NS(=O)(=O)c1ccc(-n2nc(C(F)(F)F)cc2-c2ccc(F)cc2)cc1
inactive: [1] | [2] | [3] | [4] | [6]

CN(CCCCCCCCCCN(C)C(=O)Oc1cccc([N+](C)(C)C)c1)C(=O)Oc1cccc([N+](C)(C)C)c1
inactive: [1] | [2] | [3] | [4] | [6]

OCc1cc(C(O)CNCCCCCCOCCOCc2c(Cl)cccc2Cl)ccc1O (stereo unspecified)
inactive: [1] | [2] | [3] | [4] | [6]

CC1=CC(O)CC(C)(C)C1/C=C/C(C)=C/C=C/C(C)=C/C=C/C=C(C)/C=C/C=C(C)/C=C/C1=C(C)CC(O)CC1(C)C (stereo unspecified)
inactive: [1] | [2] | [3] | [4] | [6]

CCC(=O)Oc1ccc2c(c1)CC[C@@H]1[C@H]2CC[C@]2(C)[C@@H](OC(=O)CC)CC[C@@H]12
inactive: [1] | [2] | [3] | [4] | [6]

CC1(C)C2CC[C@]3(C)C(C(=O)C=C4[C@@H]5C[C@@](C)(C(=O)O)CC[C@]5(C)CC[C@]43C)[C@@]2(C)CC[C@@H]1O (stereo partly specified)
inactive: [1] | [2] | [3] | [4] | [6]

CC(=O)O[C@]1(C(C)=O)CC[C@H]2[C@@H]3C[C@H](C)C4=CC(=O)C=C[C@]4(C)[C@@]3(F)[C@@H](O)C[C@@]21C
inactive: [1] | [2] | [3] | [4] | [6]

C=C[C@@H]1C[C@]1(NC(=O)[C@@H]1C[C@@H]2CN1C(=O)[C@H](C(C)(C)C)NC(=O)O[C@@H]1C[C@H]1CCCCCc1nc3ccc(OC)cc3nc1O2)C(=O)NS(=O)(=O)C1CC1
inactive: [1] | [2] | [3] | [4] | [6]

C[N+](C)(C)CCOP(=O)([O-])OP(=O)(O)OC[C@H]1OC(n2ccc(N)nc2=O)[C@H](O)[C@@H]1O (stereo partly specified)
inactive: [1] inactive [at 0.573 µM] | [2] inactive [at 0.573 µM] | [3] inactive [at 0.573 µM] | [4] inactive [at 0.573 µM] | [6] inactive [at 0.702 µM]
